From PubChem BioAssay
Active and inactive are the calls of the source.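 Rule for the calls, unless noted: active = compound raises GLP1 secretion from the human gut endocrine cells, with no numeric limit stated; inactive = the rest.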

What was measured:
[1] = stimulators of nuclear beta-catenin in C2C12, primary screen, imaging, WNT3A-conditioned medium, mouse C2C12, NPC library (AID 1117326; in the data active = nuclear beta-catenin stimulation mostly above about 4.2%, no sharp cut-off; inactive = mostly below about 10%); conditions: stronger effect = higher value
[2] = stimulators of insulin release from INS-1E, primary screen, cell-based, 5 mM glucose, NPC library (AID 1117329;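 active = compound raises insulin release from rat beta cells at 5 mM glucose, no numeric limit stated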); conditions: rat INS-1E insulin secretion, at 10 µM, stronger effect = higher value
[3] = growth inhibition of GSK3B-pretreated HCT116 cells – cell-based, CellTiter-Glo, 0.2 to 20 µM (AID 1117336;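 active = compounds lowering colon cancer cell viability after pretreatment blocking the GSK3B kinase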); conditions: HCT116 viability after GSK3B inhibitor, at 20 µM, stronger effect = higher value
[4] = inhibition of endothelial tube formation, primary screen, imaging, VEGF stimulated, CD31 staining, tube area, NPC library (AID 1117340;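 active = compound that reduces growth-factor-driven endothelial tube area in a mixed cell culture, no cutoff stated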); conditions: VEGF-stimulated ADSC/ECFC co-culture, at 10 µM, stronger effect = higher value
[5] = glucagon-like peptide 1 release enhancers, primary assay, NCI-H716 cell line, NPC library (AID 1117341); conditions: NCI-H716 cells, at 10 µM, stronger effect = higher value
[6] = HCT116 colon cancer cell growth inhibition, primary screen, CellTiter-Glo luminescence, NPC library (AID 1117342;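 active = compounds that lower survival of HCT116 colon cancer cells in the luminescence readout, no numeric limit stated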); conditions: at 20 µM (top of the series)
[7] = CellTiter-Glo luminescent readout of SW480 viability loss, NPC library primary (AID 1117343;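 active = compounds that lower viability of the colon cancer cells in the luminescence readout, with no numeric limit stated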); conditions: CellTiter-Glo luminescence; at 20 µM (top of the series)
[8] = decreased DLD-1 cellular survival, CellTiter-Glo luminescent readout, NPC compound collection, primary HTS (AID 1117346;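 active = compounds that lower survival of DLD-1 colon cancer cells in the luminescence readout, no cutoff given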); conditions: DLD-1 viability, CellTiter-Glo luminescence; at 20 µM (top of the series)
[9] = kinase inhibitors against Plasmodium liver-stage infection, cell-based, known kinase inhibitor set, luminescence, hepatoma host viability (AID 624392; call rule not given here;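 note: infected cells incubated roughly two days before readout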); conditions: Plasmodium liver stage in hepatoma cells, luciferase luminescence, concentration not given here; liver cell % of control: measured here: host liver cell viability; parasite % of control: stronger effect = lower value
[10] = modulators of glucocorticoid suppression of NF-kB, cell-based, luciferase, IL-1B stimulus, dexamethasone (AID 624486; call rule not given here;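 for percent of negative control (+Dex): 100% = mean signal of vehicle control wells on the plate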); conditions: NF-kB luciferase reporter, IL-1B + dexamethasone, luminescence; percent of negative control (+Dex): actives lie on both sides, concentration not given here; z-score: measured here: IL-1B alone, no Dex
[11] = kinase inhibitors altering Pseudomonas killing of worms, whole organism (AID 651566; call rule not given here;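 note: tested at 14 µM; sign flipped so higher z means a lower ratio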); conditions: C. elegans killed by P. aeruginosa, survival ratio
[12] = activators of macrophage pro-inflammatory response, cell-based, murine, luminescence (AID 652131; call rule not given here); conditions: murine macrophage pro-inflammatory reporter, stronger effect = higher value
[13] = IRF3 reporter activation in THP-1 macrophages, cell-based, PMA-stimulated THP-1, luminescence (AID 1053176; call rule not given here); conditions: PMA-differentiated THP-1, IRF3 reporter luminescence; stronger effect = higher value
[14] = survival rescue of mitochondrial mutant cells in low glucose, primary screen, MELAS cybrids, Rieske KO mouse fibroblasts, CellTiter-Glo (AID 1508586;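 active = mean z-score across replicates of 1.96 or higher in either the MELAS or the Rieske mutant cell line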;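 note: z relative to plate mean and SD of compound and empty wells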)
[15] = MELAS cybrid survival, CellTiter-Glo 48 h, stronger effect = higher value
[16] = Rieske KO mouse fibroblast survival, CellTiter-Glo 72 h

CC(C)CCC[C@@H](C)[C@H]1CC[C@H]2[C@@H]3CC[C@H]4C[C@@H](O)CC[C@]4(C)[C@@H]3CC[C@]12C
0.5%: nuclear beta-catenin stimulation ([1]; stimulation, at 2 µM)
inactive: nuclear beta-catenin stimulation ([1]; at 10 µM) 0% | insulin secretion stimulation [2] 1.1% | viability decrease [3] 1.6% | tube area decrease [4] -1.6% | GLP1 secretion stimulation [5] -1.9% | inhibition of viability [6] -2.8% | viability decrease (inhibition) [7] -7.2% | viability decrease (inhibition) [8] -8.7%

CC(=O)Nc1ccc(/C=N/NC(N)=S)cc1
0.5%: nuclear beta-catenin stimulation ([1]; stimulation, at 2 µM)
inactive: nuclear beta-catenin stimulation ([1]; at 10 µM) 0.3% | insulin secretion stimulation [2] -2.3% | viability decrease [3] -4.65% | tube area decrease [4] -8.1% | GLP1 secretion stimulation [5] 4.3% | inhibition of viability [6] 13.3% | viability decrease (inhibition) [7] 13% | viability decrease (inhibition) [8] -1.8%

O=S1CCN(Cc2ccc(-c3ccc4ncnc(Nc5ccc(OCc6cccc(F)c6)c(Cl)c5)c4c3)o2)CC1
-0.225: z-score [14, 16]
103%: liver cell % of control [9]
active: z-score [12] 13.5
-1.72: z-score [10]
inactive: parasite % of control [9] 99.6% | percent of negative control (+Dex) [10] 74.5% | z-score [11] -0.375 | fraction signal [13] -0.007 | z-score [14, 15] 0.445

O=C1NC(=O)C(c2cccc([N+](=O)[O-])c2)=C1Nc1cc(Cl)c(O)c(Cl)c1
-0.485: z-score [10]
108%: liver cell % of control [9]
inactive: parasite % of control [9] 92.3% | percent of negative control (+Dex) [10] 80.5% | z-score [11] 0.045 | z-score [12] 0.634 | fraction signal [13] -0.003 | z-score [14, 15] -0.803
-0.48: z-score [14, 16]

CC(=O)O[C@@H]1C(=O)O[C@@H]2[C@H]1OC(=O)[C@@H]2OC(C)=O
inactive: nuclear beta-catenin stimulation ([1]; at 10 µM) 0.6% | insulin secretion stimulation [2] 2.4% | viability decrease [3] 19.5% | tube area decrease [4] -1% | GLP1 secretion stimulation [5] -3.4% | inhibition of viability [6] 22.9% | viability decrease (inhibition) [7] 18.7% | viability decrease (inhibition) [8] 4.6%
-1.1%: nuclear beta-catenin stimulation ([1]; stimulation, at 2 µM)

CCN1CCCC1=O
2.9%: nuclear beta-catenin stimulation ([1]; stimulation, at 2 µM)
inactive: nuclear beta-catenin stimulation ([1]; at 10 µM) -0.1% | insulin secretion stimulation [2] 2.6% | viability decrease [3] 18.7% | tube area decrease [4] -19.9% | GLP1 secretion stimulation [5] 4.1% | inhibition of viability [6] -2.03% | viability decrease (inhibition) [7] -20.4% | viability decrease (inhibition) [8] -9.9%

CN(C)c1cc(NC(=O)CNC(C)(C)C)c(O)c2c1C[C@@H]1C[C@H]3[C@H](N(C)C)C(=O)C(C(N)=O)=C(O)[C@@]3(O)C(=O)C1=C2O
inactive: nuclear beta-catenin stimulation ([1]; at 10 µM) -0.8% | insulin secretion stimulation [2] -0.5% | tube area decrease [4] -8.6% | GLP1 secretion stimulation [5] 3.4%
-1.4%: nuclear beta-catenin stimulation ([1]; stimulation, at 2 µM)
active: viability decrease [3] 70% | inhibition of viability [6] 59.6% | viability decrease (inhibition) [7] 72% | viability decrease (inhibition) [8] 58.1%

O=C(O)c1ccc(Oc2nccc(-c3c(-c4ccc(F)cc4)ncn3C3CCNCC3)n2)cc1
inactive: parasite % of control [9] 117% | percent of negative control (+Dex) [10] 97% | z-score [11] -0.625 | z-score [12] 0.424 | fraction signal [13] 0.0015 | z-score [14, 15] -0.0801
-0.04: z-score [10]
-0.396: z-score [14, 16]
104%: liver cell % of control [9]

Cc1cn([C@H]2C[C@H](F)[C@@H](CO)O2)c(=O)[nH]c1=O
inactive: nuclear beta-catenin stimulation ([1]; at 10 µM) 9.9% | insulin secretion stimulation [2] 0.2% | viability decrease [3] -4.5% | tube area decrease [4] 20.7% | GLP1 secretion stimulation [5] -4.5% | inhibition of viability [6] 1.4% | viability decrease (inhibition) [7] -3.5% | viability decrease (inhibition) [8] -8.7%
3.4%: nuclear beta-catenin stimulation ([1]; stimulation, at 2 µM)

CCN(CC)CCSC(=O)C(c1ccccc1)c1ccccc1
2.8%: nuclear beta-catenin stimulation ([1]; stimulation, at 2 µM)
inactive: nuclear beta-catenin stimulation ([1]; at 10 µM) 7.2% | insulin secretion stimulation [2] 15.8% | viability decrease [3] 6.7% | tube area decrease [4] 3.2% | GLP1 secretion stimulation [5] 9.6% | inhibition of viability [6] 1% | viability decrease (inhibition) [7] 5.1% | viability decrease (inhibition) [8] 1.5%

CC1(C)S[C@@H]2[C@H](NC(=O)C(C(=O)Oc3ccc4c(c3)CCC4)c3ccccc3)C(=O)N2[C@H]1C(=O)O (some centres not stated)
inactive: nuclear beta-catenin stimulation ([1]; at 10 µM) 1% | insulin secretion stimulation [2] 4.4% | viability decrease [3] -7.7% | tube area decrease [4] -2.6% | GLP1 secretion stimulation [5] -0.3% | inhibition of viability [6] 1.5% | viability decrease (inhibition) [8] -6.9%
0.4%: nuclear beta-catenin stimulation ([1]; stimulation, at 2 µM)
active: viability decrease (inhibition) [7] 86%

O=C(CO)[C@@H](O)[C@H](O)[C@@H](O)C(=O)O
-0.9%: nuclear beta-catenin stimulation ([1]; stimulation, at 2 µM)
inactive: nuclear beta-catenin stimulation ([1]; at 10 µM) -2.6% | insulin secretion stimulation [2] 0.7% | viability decrease [3] -2.4% | tube area decrease [4] -0.1% | GLP1 secretion stimulation [5] -5.4% | inhibition of viability [6] 2.2% | viability decrease (inhibition) [7] 0.3% | viability decrease (inhibition) [8] -3.1%

O=C(O)CCC(=O)C(=O)O
-0.1%: nuclear beta-catenin stimulation ([1]; stimulation, at 2 µM)
inactive: nuclear beta-catenin stimulation ([1]; at 10 µM) -1.7% | insulin secretion stimulation [2] -2.2% | viability decrease [3] 0.1% | tube area decrease [4] -17.8% | GLP1 secretion stimulation [5] -1.6% | inhibition of viability [6] -1.4% | viability decrease (inhibition) [7] 2.9% | viability decrease (inhibition) [8] -7.5%

NC(=S)N/N=C/c1cccnc1
inactive: nuclear beta-catenin stimulation ([1]; at 10 µM) 0.4% | insulin secretion stimulation [2] -0.8% | viability decrease [3] 0.7% | tube area decrease [4] -13.5% | GLP1 secretion stimulation [5] 1.9% | inhibition of viability [6] -8.9% | viability decrease (inhibition) [7] 38.7% | viability decrease (inhibition) [8] 1.65%
0.5%: nuclear beta-catenin stimulation ([1]; stimulation, at 2 µM)

Cc1c(Cn2ccnc2)c2ccccc2n1CCC(=O)O
active: viability decrease [3] 108% | inhibition of viability [6] 103% | viability decrease (inhibition) [7] 79.6% | viability decrease (inhibition) [8] 60.9%
2.7%: nuclear beta-catenin stimulation ([1]; stimulation, at 2 µM)
inactive: nuclear beta-catenin stimulation ([1]; at 10 µM) 0.7% | insulin secretion stimulation [2] -0.1% | tube area decrease [4] -6.9% | GLP1 secretion stimulation [5] -1.3%

CCCOC(=O)c1ccc(N)cc1
0.3%: nuclear beta-catenin stimulation ([1]; stimulation, at 2 µM)
active: viability decrease (inhibition) [7] 110%
inactive: nuclear beta-catenin stimulation ([1]; at 10 µM) -0.1% | insulin secretion stimulation [2] -1.5% | viability decrease [3] -4.45% | tube area decrease [4] 4.9% | GLP1 secretion stimulation [5] -0.1% | inhibition of viability [6] 1.8% | viability decrease (inhibition) [8] 21.4%

C/C(=N\O)c1ccc(OCC(=O)N2CCCCC2)cc1
-1.1%: nuclear beta-catenin stimulation ([1]; stimulation, at 2 µM)
inactive: nuclear beta-catenin stimulation ([1]; at 10 µM) 0.1% | insulin secretion stimulation [2] 3.05% | viability decrease [3] 17.3% | tube area decrease [4] -6.2% | GLP1 secretion stimulation [5] 0.1% | inhibition of viability [6] 13.8% | viability decrease (inhibition) [7] -2.5% | viability decrease (inhibition) [8] -0.4%

CC(C)OP(=O)(CP(=O)(OC(C)C)OC(C)C)OC(C)C
inactive: nuclear beta-catenin stimulation ([1]; at 10 µM) -0.3% | insulin secretion stimulation [2] 0.8% | viability decrease [3] -8.5% | tube area decrease [4] 11.4% | GLP1 secretion stimulation [5] -0.8% | inhibition of viability [6] 1.5% | viability decrease (inhibition) [7] -11.1% | viability decrease (inhibition) [8] 10.4%
1.5%: nuclear beta-catenin stimulation ([1]; stimulation, at 2 µM)

N[C@H]1CN(c2c(F)cc3c(=O)c(C(=O)O)cn(C4C[C@@H]4F)c3c2Cl)CC12CC2 (some centres not stated)
1.9%: nuclear beta-catenin stimulation ([1]; stimulation, at 2 µM)
inactive: nuclear beta-catenin stimulation ([1]; at 10 µM) 0.1% | insulin secretion stimulation [2] 0.95% | viability decrease [3] 40.5% | tube area decrease [4] -10.7% | GLP1 secretion stimulation [5] -1.5% | inhibition of viability [6] 34.3% | viability decrease (inhibition) [8] -9.6%
active: viability decrease (inhibition) [7] 54.7%

CCNC(=O)NCCCOc1cccc(CN2CCCCC2)c1
-1.5%: nuclear beta-catenin stimulation ([1]; stimulation, at 2 µM)
inactive: nuclear beta-catenin stimulation ([1]; at 10 µM) -0.4% | insulin secretion stimulation [2] 4.7% | viability decrease [3] 1.2% | tube area decrease [4] 0.6% | GLP1 secretion stimulation [5] -0.5% | inhibition of viability [6] 5% | viability decrease (inhibition) [7] -19.1% | viability decrease (inhibition) [8] -12.6%

OCCCc1ccccc1
4.5%: nuclear beta-catenin stimulation ([1]; stimulation, at 2 µM)
active: viability decrease (inhibition) [7] -15.8%
inactive: nuclear beta-catenin stimulation ([1]; at 10 µM) 1.8% | insulin secretion stimulation [2] 3.2% | viability decrease [3] 9.55% | tube area decrease [4] -11.1% | GLP1 secretion stimulation [5] 4.3% | inhibition of viability [6] -1.15% | viability decrease (inhibition) [8] 7.85%

CCCCCCn1c(=O)c2c(ncn2C)n(C)c1=O
-2%: nuclear beta-catenin stimulation ([1]; stimulation, at 2 µM)
inactive: nuclear beta-catenin stimulation ([1]; at 10 µM) -0.5% | insulin secretion stimulation [2] 1.5% | viability decrease [3] 1.6% | tube area decrease [4] 10.5% | GLP1 secretion stimulation [5] 1.6% | inhibition of viability [6] 6.2% | viability decrease (inhibition) [7] 15% | viability decrease (inhibition) [8] -3.4%

Nc1ncnc2c1ncn2Cc1c(F)cccc1Cl
inactive: nuclear beta-catenin stimulation ([1]; at 10 µM) -0.7% | insulin secretion stimulation [2] 4.3% | viability decrease [3] -7.4% | tube area decrease [4] -5% | GLP1 secretion stimulation [5] 1.9% | inhibition of viability [6] 9.7% | viability decrease (inhibition) [7] -2.4% | viability decrease (inhibition) [8] -2%
-2.1%: nuclear beta-catenin stimulation ([1]; stimulation, at 2 µM)
